Source: PubChem BioAssay (NCI)
The panel holds about 83,000 compounds, 20% with a hit somewhere; the sample as a whole holds those more often.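 Cell lines were cultured in 96-well plates, exposed to a single compound concentration, and assessed for percent growth 48 hours later.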 Calls of active or inactive are those of the source.

System: HT29 colon
Test: NCI-60 one-dose screen, 48 h (100 = growth as untreated, 0 = no growth, -100 = all killed)
Conditions: 10 µM unless noted
Description: Growth inhibition of the HT29 human tumor cell line is measured as a screen for anti-cancer activity. Cells are grown in 96 well plates and exposed to the test compound for 48 hours. Compounds are tested at a single concentration, which is 10^-5 M for most compounds. The reported endpoint is percent growth (GI% or GIPRCNT), where numbers from 0 - 100% represent growth inhibition, and numbers from -100% - 0 represent cell death. For example, a value of 40 represents 60% growth inhibition. A value of 0 means no net growth occurred over the course of the experiment. A value of -40 indicates 40% of cells at the beginning of the experiment died by the end of the experiment. A value of -100 means all cells are dead at the end of the experiment.
NCI-60 Human Tumor Cell Lines Screen was performed using the standard one-dose NCI protocol, which is described in more detail at https://dtp.cancer.gov/discovery_development/nci-60/default.htm.
Compounds with GIPRCNT values below 10 were considered active. Activity score was based on GIPRCNT using the following formula: […]
Score is 0 for GIPRCNT values of 100 or above, 50 for GIPRCNT values of 0, and 100 for GIPRCNT values of -100.

**Q.** O=CC(OC(=O)c1ccccc1)C(OC(=O)c1ccccc1)C(COC(c1ccccc1)(c1ccccc1)c1ccccc1)OC(=O)c1ccccc1 (stereo not given) was tested. Which growth did it give?
**A.** 52.6% (inactive)

**Q.** CC1(O)CCC2CC3OC3(C)CCC3OC3(C)C(O)CC1C2(C)C (stereo not given) was tested. Which growth did it give?
**A.** 102% (inactive)

**Q.** For C[C@H](NC(=O)c1c(N)nn2cccnc12)c1cc2cccc(C#Cc3cnn(C)c3)c2c(=O)n1-c1ccccc1, which growth is on record?
**A.** 2.38% (active)

**Q.** Which growth does the source give for Cc1csc(-c2nnc(Nc3ccc(Oc4ncccc4-c4ccnc(N)n4)cc3)c3ccccc23)c1 here?
**A.** 10.1% (inactive)

**Q.** For Ic1ccccc1-c1ccccc1, which growth is on record?
**A.** 114% (inactive)

**Q.** How did the growth turn out when CC(C)[C@@H](C)/C=C/[C@@H](C)[C@H]1CCC2=C3C=CC4=CC(=O)CC[C@]4(C)[C@H]3CC[C@@]21C was run?
**A.** 74.3% (inactive)

**Q.** For CCc1nc(C(N)=O)c(Nc2ccc(N3CCC(N4CCN(C)CC4)CC3)c(OC)c2)nc1NC1CCOCC1, which growth is on record?
**A.** -23.9% (active)

**Q.** Which growth does the source give for Cc1cc(N(CCNc2ccnc3cc(Cl)ccc23)Cc2ccc3c(c2)OCO3)nc(N2CCN(C)CC2)n1 here?
**A.** 0.16% (active)

**Q.** C=CCCCOC1[C@H](OCc2ccccc2)C(OCc2ccccc2)C(OC)O[C@@H]1CNC(=O)c1cccc(I)c1 (stereo not given in full) was tested. Which growth did it give?
**A.** 33.1% (inactive)

**Q.** How did the growth turn out when COc1c(OCCCN2CCOCC2)ccc2c3n(c(=NC(=O)c4cnc(N)nc4)nc12)CCN3 was run?
**A.** 3.56% (active)

**Q.** CN(C)CCOC(=O)Nc1nc2ccc(Sc3ccccc3)cc2[nH]1 was tested. Which growth did it give?
**A.** 1.58% (active)

**Q.** For CC(=O)Nc1cccc(-n2c(=O)n(C3CC3)c(=O)c3c(Nc4ccc(I)cc4F)n(C)c(=O)c(C)c32)c1, which growth is on record?
**A.** 5.59% (active)

**Q.** For COc1cc2c(Oc3ccc4[nH]c(C)cc4c3F)ncnc2cc1OCCCN1CCCC1, which growth is on record?
**A.** 83.9% (inactive)

**Q.** For CC(=Nc1ccccc1)C1=C(O)C(Cc2ccc(O)cc2)NC1=O (stereo not given), which growth is on record?
**A.** 1.34% (active)

**Q.** Which growth does the source give for CCCCCCCC(=O)SCC/C=C/[C@@H]1CC(=O)NCc2cccc(n2)C2=N[C@@](C)(CS2)C(=O)N[C@@H](C(C)C)C(=O)N1 here?
**A.** -6.83% (active)

**Q.** With COC(=O)[C@]12CC[C@@H](C)[C@H](C)[C@@H]1C1=CC[C@@H]3[C@@]4(C)C(C=O)=C[C@@](C)(COS(C)(=O)=O)C4=CC[C@@]3(C)[C@]1(C)CC2 as the compound, how does the growth read?
**A.** -63.2% (active)

**Q.** How did the growth turn out when C=C1CC[C@@H]2[C@](C)(COC(C)=O)[C@H](OC(C)=O)CC[C@@]2(C)[C@@H]1C/C=C1/C(=O)OC[C@H]1OC(C)=O was run?
**A.** -39.4% (active)

**Q.** How did the growth turn out when COC(=O)[C@]12CC[C@@H](C)[C@H](C)[C@@H]1C1=CC[C@@H]3[C@@]4(C)C(C#N)=CC(C)=C4CC[C@@]3(C)[C@]1(C)CC2 was run?
**A.** 73.7% (inactive)

**Q.** COc1cc2nccc(Oc3ccc(NC(=O)C4(C(=O)Nc5ccc(F)cc5)CC4)cc3)c2cc1OC was tested. Which growth did it give?
**A.** -19.1% (active)

**Q.** Which growth does the source give for CNC(=O)c1ccc(Nc2ncc(C(F)(F)F)c(NCc3nccnc3N(C)S(C)(=O)=O)n2)cc1 here?
**A.** -11.9% (active)

**Q.** How did the growth turn out when Cc1cc(Oc2ccccc2)ccc1Nc1ncnc2ccc(-c3cnc(Cl)c(NS(C)(=O)=O)c3)cc12 was run?
**A.** 15.8% (inactive)

**Q.** With Cc1cc(Nc2cc(N3CCN(C)CC3)nc(/C=C/c3ccccc3)n2)n[nH]1 as the compound, how does the growth read?
**A.** -34.3% (active)

**Q.** Cc1cc(Nc2cc(N3CCN(C)CC3)nc(Sc3ccc(NC(=O)C4CC4)cc3)n2)n[nH]1 was tested. Which growth did it give?
**A.** 0.79% (active)

**Q.** Which growth does the source give for COc1cc(Nc2ncc(F)c(Nc3ccc4c(n3)N(COP(=O)(O)O)C(=O)C(C)(C)O4)n2)cc(OC)c1OC here?
**A.** -0.77% (active)

**Q.** For C/C(=C(/c1ccc(Cl)cc1)c1ccc(OCCN2CCCCC2)cc1)c1ccccc1, which growth is on record?
**A.** 3.98% (active)

**Q.** C[C@@H](C[C@H](CCO)c1cc(C(F)(F)F)cc(C(F)(F)F)c1)c1ccc2ccccc2c1 was tested. Which growth did it give?
**A.** 71.2% (inactive)

**Q.** For O=C(Cn1ccc2ccccc21)Nc1ccc(-c2nc3ccccc3s2)cc1, which growth is on record?
**A.** 115% (inactive)

**Q.** With CC[C@@H]1C(=O)N(C)c2cnc(Nc3ccc(C(=O)NC4CCC(N5CCN(CC6CC6)CC5)CC4)cc3OC)nc2N1C(C)C (stereo not given in full) as the compound, how does the growth read?
**A.** -25.9% (active)

**Q.** How did the growth turn out when CCS(=O)(=O)N1CCN(c2ccc(Nc3ncc(C(N)=O)c(NC4CC4)n3)cc2)CC1 was run?
**A.** 76.2% (inactive)

**Q.** With O=[N+]([O-])c1cc(Br)cc2c1[nH]c1ccc(Br)cc12 as the compound, how does the growth read?
**A.** 58.8% (inactive)

**Q.** How did the growth turn out when C=CCN1C(=O)c2cccc3c(-c4ccc5c(c4)ncn5C4CCCCC4)ccc(c23)C1=O was run?
**A.** 23.4% (inactive)

**Q.** How did the growth turn out when CC(=O)Oc1ccccc1C(=O)N=C1[Se]CCN1C(=O)c1ccccc1OC(C)=O was run?
**A.** 0.805% (active)

**Q.** For CO[C@@H](C)Cn1c(=O)n(C)c2cnc3ccc(-c4cncc(C(C)(C)O)c4)cc3c21, which growth is on record?
**A.** 2.26% (active)

**Q.** For CCN(CC)CCNC(=O)c1c(C)[nH]c(/C=C2\C(=O)Nc3ccc(F)cc32)c1C, which growth is on record?
**A.** -53.9% (active)

**Q.** Which growth does the source give for COC(=O)[C@H](C)NC(=O)[C@@H](OC)[C@@H]1Cc2cc3cc(OC4CC(OC5CC(O)C(O)C(C)O5)C(O)C(C)O4)c(C)c(O)c3c(O)c2C(=O)[C@H]1OC1CC(OC2CC(OC3CC(C)(O)C(O)C(C)O3)C(O)C(C)O2)C(O)C(C)O1 (stereo not given in full) here?
**A.** 3.99% (active)

**Q.** How did the growth turn out when NC1(C(=O)N[C@@H](CCO)c2ccc(Cl)cc2)CCN(c2ncnc3[nH]ccc23)CC1 was run?
**A.** 23.5% (inactive)

**Q.** Which growth does the source give for O=C1CCC(=O)CC1 here?
**A.** 102% (inactive)

**Q.** How did the growth turn out when CC(=O)NCC(=O)N1[C@@H]2CC[C@H]1c1ccc(Nc3ncc(C(F)(F)F)c(NC4CCC4)n3)cc12 was run?
**A.** 14.1% [2.5 µM] (inactive)

**Q.** How did the growth turn out when O=C1NC(=O)/C(=C/c2ccc3nccc(-c4ccncc4)c3c2)S1 was run?
**A.** -51.4% (active)

**Q.** How did the growth turn out when N#Cc1ccc(-n2nnc3ccccc32)cc1C#N was run?
**A.** 108% (inactive)
